Sampled rows, rich in hits. Any-hit rate of the full collection: about 9%.
IMPase Li cell – cell-permeable IMPase inhibitors with lithium potentiation; Potency, µM (doses to about 59.4 µM), without a hit: at the highest dose activity, negative = IMPase inhibition, most hits filed as inhibitors; AID 1457; 0.35% of 210,000 active; CHO-M1 cells, IP1 TR-FRET (IP-One), carbachol + lithium;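 also: IP1 builds up when IMPase is blocked and the TR-FRET signal falls; plate controls were basal vehicle for no effect and high inhibitor control for full effect; nearly all actives have a fitted effect of over 50% in size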
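Readout is a homogeneous TR-FRET IP1 immunoassay (Ex 320, Em 665 and 620), where raised cytosolic IP1 lowers signal. Cells were CHO-M1 treated 30 min at 37C with test compounds plus a little lithium; AC50 values came from Hill-equation fitting.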
Luc counter – blocks Kinase-Glo luciferase, a counter-screen artifact; 0.28% of 200,000 active; Kinase-Glo luciferase, ATP luminescence, 8 min; Potency, µM (titrated, usually from 38.3 µM), for inactives: at the highest dose activity change, negative = inhibition, most hits filed as inhibitors; AID 1379; Q27757; also: nearly all actives have a fitted effect of over 60% in size
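Substrate mix (final 50 mM imidazole pH 7.2, 50 mM KCl, 7 mM MgCl2, 10 uM ATP, 0.01% Tween 20, 0.05% BSA) plus pin-tool compound, then Kinase-Glo detection mix; 8 min ambient, luminescence read.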
ALDH1A1 block – ALDH1A1 (human) enzyme inhibition. P00352. Purified ALDH1A1, NADH fluorescence, propionaldehyde substrate. Potency, µM (doses to about 75.3 µM), without a hit: at the highest dose activity, negative = inhibition, usual class: inhibitors. 7.3% of 220,000 active. AID 1030; active = well fitted inhibition curve with a large enough effect, not every such curve was filed as active; inconclusive = small, poorly fitted or top-dose-only effect, or another doubt; inactive = no such curve, though single readings can be large or run the other way;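 also: plate controls were no enzyme wells and a reference inhibitor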
Target sequence (P00352 whole entry, looked up): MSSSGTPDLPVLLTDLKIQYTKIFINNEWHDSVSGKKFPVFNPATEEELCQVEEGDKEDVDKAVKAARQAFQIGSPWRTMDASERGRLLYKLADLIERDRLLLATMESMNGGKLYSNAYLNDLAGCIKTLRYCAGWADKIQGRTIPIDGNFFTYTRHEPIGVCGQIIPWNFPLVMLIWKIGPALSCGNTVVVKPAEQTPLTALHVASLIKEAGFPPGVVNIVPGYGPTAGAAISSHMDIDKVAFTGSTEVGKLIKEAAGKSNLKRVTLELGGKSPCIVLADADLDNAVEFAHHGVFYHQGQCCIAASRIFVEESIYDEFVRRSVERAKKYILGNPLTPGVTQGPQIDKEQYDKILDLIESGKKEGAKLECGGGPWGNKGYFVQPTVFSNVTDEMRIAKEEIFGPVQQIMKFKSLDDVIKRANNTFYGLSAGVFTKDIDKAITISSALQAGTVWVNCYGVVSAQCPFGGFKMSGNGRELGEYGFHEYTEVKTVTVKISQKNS
HPGD block – blocks human HPGD enzyme activity. P15428. purified HPGD, NADH fluorescence kinetic, PGE2 substrate. Potency, µM, without a hit: at the highest dose activity change, negative = inhibition, most hits filed as inhibitors. 4.3% of 150,000 active. AID 894; active = well fitted inhibition curve with a large enough effect, not every such curve was filed as active; inconclusive = small, poorly fitted or top-dose-only effect, or another doubt; inactive = no such curve, though single readings can be large or run the other way
Target sequence (P15428 whole entry, looked up): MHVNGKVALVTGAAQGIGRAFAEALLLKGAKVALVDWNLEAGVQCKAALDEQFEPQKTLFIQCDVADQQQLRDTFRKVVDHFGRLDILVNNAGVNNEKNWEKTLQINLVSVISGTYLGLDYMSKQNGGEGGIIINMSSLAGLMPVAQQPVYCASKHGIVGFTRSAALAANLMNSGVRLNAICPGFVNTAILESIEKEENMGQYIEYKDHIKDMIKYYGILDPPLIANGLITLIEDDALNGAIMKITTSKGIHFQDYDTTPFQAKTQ
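20 nM HPGD preincubated 15 min at room temperature with compound in 50 mM Tris-HCl pH 8, 0.01% Tween 20. Started with 1 mM NAD+ and 30 uM prostaglandin E2; NADH fluorescence (360/450 nm) read 5 times over 30-s intervals, last minus first.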
Lamin A splicing – LMNA splicing modulation; HeLa LMNA splicing GFP/RFP minigene ratio, 48 h; Potency, µM (titrated, usually from 46.1 µM), for inactives: at the top dose ratio change, negative = inhibition, most hits filed as inhibitors; 0.01% of 200,000 active; AID 1487; active = well fitted inhibition curve with a large enough effect in the signal ratio, with a control signal flat, not every such curve was filed as active; inconclusive = small, poorly fitted or top-dose-only effect, or effect the other way, or a change in a side signal; the % refers to the signal ratio
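Read-out is the ratio of GFP to DsRed2 object intensity, acquired by 488 nm laser-scanning cytometry on HeLa lamin A-EGFP minigene reporter cells. Compound incubation 48 hrs at 37 °C in Opti-MEM with 2% FBS; DMSO 0.5% final.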
An asterisk follows results filed as active; ? = inconclusive; · = no result shown; [ ] = dose if it differs, or a comment. Unless noted, calls follow the shape of the dose curve; as a rule, active = well fitted curve in the direction sought with a large enough effect; inconclusive = small, poorly fitted or top-dose-only effect, or another doubt; inactive = no such curve, though single readings can be large; an effect the other way counts as inactive or inconclusive. Unless noted, % is scaled to controls: 0 for no effect and ±100 for the full control effect; potency is read from the fitted curve at half-maximal effect.

SMILES	IMPase Li cell	Luc counter	ALDH1A1 block	HPGD block	Lamin A splicing
Sc1ccc2ccccc2c1CNCc1ccccc1	3%	-7%[7.66 µM]	-8%[13.5 µM]	-7%	·
COCCn1c(=O)c(CCc2ccccc2)nc2cnc(N3CCOCC3)nc21	4%	·	?	·	-1%
CSc1nnc(C)c(/C=C/Nc2ccc(F)cc2F)n1	17%	-1%	?	·	?
CCCCNc1c([N+](=O)[O-])c(=O)n(C)c2ccccc12	7%	1%	-8%	·	15%[46 µM]
COc1cccc(C(=O)Nc2cccc(C(=O)OCc3cc(=O)n4c5c(sc4n3)CCCC5)c2)c1	·	·	·	·	-3%[46 µM]
COCC(=O)N1CCC2(CC1)CCN(c1ccncc1)CC2	22%	-1%	12%	0%	·
C/C(N)=C(/C#N)C(=O)CSc1nnc(Nc2cccc(C)c2C)s1	-2%[38.3 µM]	6%	?	28µM*	-9%
O=C(c1ccc(S(=O)(=O)N2CCCCC2)cc1)N1CCN(CCN2C(=O)c3cccc4cccc(c34)C2=O)CC1	17%	0%	0.63µM*	·	?
Cc1noc(C)c1-c1nccc(N2CCN(C)CC2)n1	16%	·	?	·	?
Cc1cccc(OCC(=O)N2CCN(C(=O)c3ccco3)CC2)c1	7%	-3%	0%	·	23%[46 µM]
CC(C)Oc1ccc(C(=O)NC2=NCCS2)cc1	1%	-5%	20µM*	·	?
N#Cc1ccccc1Sc1ccccc1N	1%[38.3 µM]	2%	0%	1%	2%
Cc1ccc(O)c(C2=NOC(O)(C(F)(F)C(F)F)C2)c1 (centres undefined)	-4%[38.3 µM]	0%	9%	5µM*	?
CCOC(=O)C1(CC2CCCCO2)CCN(S(=O)(=O)c2cccc(F)c2)CC1 (centres undefined)	13%	4%	25µM*	·	1%[46 µM]
COC(=O)C1CSC(C(=O)OC)N1C(=O)CN1CCN(c2ccc(OC)cc2)CC1 (centres undefined)	4%	0%	-11%	·	?
CCOC(=O)CC(=O)CSc1nc(N)c(C#N)c(-c2ccc(F)cc2)c1C#N	·	·	?	·	4%
COC(=O)Cn1ncc2c3ccccc3n(C)c2c1=O	1%[38.3 µM]	-1%	2%	-18%	6%
CC(=O)Oc1cc2c(c(C)c1OC(C)=O)CC=C1[C@]3(C)CC[C@]4(C)CC[C@@](C)(C(=O)O)CC4[C@]3(C)CC[C@]12C (some centres undefined)	14%	-3%	-5%	-12%	?
Cc1ccc2c(c1)N(CCC(=O)NCc1ccccn1)C(=O)CO2	8%	-5%	22µM*	-6%	-2%
NC(=O)CCn1nc(-c2ccccc2)c2ccccc2c1=O	2%[38.3 µM]	-3%	-14%	-7%	24%
CCOC(=O)C(C)NC(=O)c1c(C)oc2ncn(CC(C)C)c(=O)c12 (centres undefined)	·	·	·	·	-15%[46 µM]
Nc1nnc(-c2ccc(Cl)c(Cl)c2)s1	-2%	3%	?	·	·
COc1ccc(NC(=O)CC2(CC(=O)O)CCCC2)cn1	-2%	5%	?	·	-13%[46 µM]
CC1CN(C(=O)N2CCC(C(=O)NCCC3=CCCCC3)CC2)c2ccccc2O1 (centres undefined)	·	·	·	·	-7%[46 µM]
Cc1nc2ccccc2c(=O)n1/N=C/c1ccc([N+](=O)[O-])o1	·	·	19µM*	·	·
SMILES	IMPase Li cell	Luc counter	ALDH1A1 block	HPGD block	Lamin A splicing
O=C(/C=C/c1cccc(F)c1)c1ccc(N2CCOCC2)cc1	·	·	13µM*	·	·
COC(=O)c1c(NC(=O)CS(=O)(=O)c2ccc(C)cc2)sc2c1CCCC2	·	·	·	·	6%[46 µM]
C/C(=N\Nc1cc(C)nc(-c2ccccc2)n1)c1cccc([N+](=O)[O-])c1	23%	3%	13µM*	·	·
O=C(CC(Nc1ccc(Cl)cc1)C(=O)O)c1ccccc1 (centres undefined)	-10%	-19%	1%	-24%	8%
CC(C)NC(=O)/C(=C/c1cn(-c2ccccc2)nc1-c1cccc([N+](=O)[O-])c1)NC(=O)c1ccccc1	-6%	2%	14µM*	-5%	12%
N#Cc1ccccc1CN1C(=O)S/C(=C/c2cccn2-c2ccc(C(=O)O)cc2)C1=O	23%[38.3 µM]	-3%	0.5µM*	28µM*	11%
COc1cc(OC)cc(C(=O)NNC(=S)Nc2ccccc2OC)c1	1%	13%	22µM*	-10%	9%
Cc1nc(CSc2n[nH]c(=O)n2-c2cccc(F)c2)cs1	·	·	6%	·	·
O=C(OCn1nnc2ccccc2c1=O)c1ccc2ncsc2c1	-7%[38.3 µM]	0%	?	25µM*	?
O=C(COc1ccccc1)Nc1ccc(-c2nnc(-c3ccco3)o2)cc1	13µM*	2%	?	?	7%
CCCCC1OC23CCCCC2C(C#N)(C#N)C1(C#N)C(=N)O3 (centres undefined)	3%	-8%	1.8µM*	?	-10%
Cc1cc(/C=N/NC(=O)C(=O)NCc2ccccn2)c(C)n1-c1ccccc1	-3%	-14%	11µM*	2%	-1%
COc1ccc(/C=N/Nc2nc(NCc3ccco3)nc(Nc3ccc(OC)cc3)n2)cc1	16%	-1%	11µM*	-27%	-5%
S=C(c1c[nH]c2ccccc12)N1CCOCC1	1%	-2%	20µM*	·	?
Cn1c(=O)c2c(nc(SCC(=O)Nc3ccccc3)n2C)n(C)c1=O	28%[38.3 µM]	0%	9%	-13%	-5%
Cc1ccccc1/C=C/C(=O)NCC(=O)N1CCC(N(C)C2CCCCC2C)CC1 (centres undefined)	14%	·	2%	·	·
COC(=O)c1c(NC(=O)C(Cl)Cl)sc2c1C(C(=O)OC)CC2 (centres undefined)	·	·	0.89µM*	·	·
O=C(/C=C/c1ccco1)N1CCc2ccccc21	1%	10µM*	?	·	-7%[46 µM]
COc1cccc(/C=C2\N=C(SC)SC2=O)c1OC	5%[38.3 µM]	10%	32µM*	25µM*	8%
CC(=O)N(Cc1cc(=O)[nH]c2ccccc12)c1cccc(C)c1	-18%[38.3 µM]	8%	20µM*	?	4%
C=CCSc1nc2c(c(=O)[nH]c(=O)n2C)n1CC	4%[38.3 µM]	1%	14µM*	14µM*	3%
Cc1ccc(OCC(=O)Nc2ccccc2C(=O)OCc2cc(=O)n3c(C)csc3n2)cc1	·	·	·	·	19%[46 µM]
CC(C)NC(=O)N1CC2(CCN(C(=O)c3ccncc3)CC2)C1	3%	-3%	10%	-10%	·
O=C(CN1CCN(c2ccccc2)CC1)Nc1nnc(-c2ccccc2)s1	-7%[38.3 µM]	-3%	-8%	-8%	-5%
CCc1c(C)[nH]c2nc3ccccc3n2c1=O	31%[38.3 µM]	-3%	?	?	7%
C[C@@H]1C[C@@H]([C@@H](C)CC2CC(=O)NC(=O)C2)C(=O)[C@@H](C)C1	-1%	2%[39.9 µM]	-12%	-5%	·
